Results published in PubChem BioAssay AID588342 (National Center for Advancing Translational Sciences (NCATS), 2011).
About 25,000 (6.9%) of roughly 360,000 compounds were called active. Roughly 9% stayed inconclusive and do not appear here. The full list was thinned out, with actives kept by preference. Unmarked numbers belong to inactive results. Calls come from the whole dose curve; as a rule, active = well fitted inhibition curve with a large enough effect; inconclusive = small, poorly fitted or top-dose-only effect; inactive = flat fitted curve, though single readings scatter.

molecular target: Luciferin 4-monooxygenase (Photinus pyralis) (UniProt P08659); test: qHTS profiling assay for firefly luciferase inhibitor/activator using purifed enzyme and Km concentrations of substrates (counterscreen for miR-21 project); conditions: purified FLuc, luminescence inhibition; series mostly up to 57.5 µM; activity change, negative = inhibition: at the top concentration; note: nearly all actives have a fitted effect of over 55% in size;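 for activity change, negative = inhibition: plate controls were vehicle for no effect and reference inhibitor for full effect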
In short: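 Purified P. pyralis luciferase (10nM final) with 10uM D-luciferin and 10uM ATP (Km levels) in 50mM Tris acetate pH 7.5, 10mM Mg acetate, 0.01% Tween-20, 0.05% BSA; qHTS 6-point titration, ~60 µM downward; luminescence read.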
Potency is the fitted concentration of half-maximal effect.

Luciferin 4-monooxygenase (Photinus pyralis), sequence (P08659 whole entry, looked up): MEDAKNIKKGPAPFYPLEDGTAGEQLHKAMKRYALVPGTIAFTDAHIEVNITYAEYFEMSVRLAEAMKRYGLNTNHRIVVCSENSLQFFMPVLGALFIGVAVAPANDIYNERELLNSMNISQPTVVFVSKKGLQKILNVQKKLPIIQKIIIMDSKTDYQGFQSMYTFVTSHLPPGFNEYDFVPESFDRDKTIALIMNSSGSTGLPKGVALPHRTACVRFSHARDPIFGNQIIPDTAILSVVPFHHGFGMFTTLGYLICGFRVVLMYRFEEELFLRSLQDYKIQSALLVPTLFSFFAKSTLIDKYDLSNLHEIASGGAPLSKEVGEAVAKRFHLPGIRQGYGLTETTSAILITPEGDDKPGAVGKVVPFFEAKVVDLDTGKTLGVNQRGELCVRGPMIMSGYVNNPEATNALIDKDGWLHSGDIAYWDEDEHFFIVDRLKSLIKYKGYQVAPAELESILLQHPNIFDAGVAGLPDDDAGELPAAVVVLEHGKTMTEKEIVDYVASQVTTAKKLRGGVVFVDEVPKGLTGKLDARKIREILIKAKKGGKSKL

Row | SMILES | activity change, negative = inhibition [%] | Potency
1 | CCOc1ccc(-c2nnn(CC(=O)N3CCN(c4ccc(F)cc4)CC3)n2)cc1OCC | 4.38 | –
2 | N#Cc1cccc(NC(=O)C2CCCN(C(=O)c3ccc(Cl)cc3)C2)c1 (centres undefined) | -1.14 | –
3 | CC(=O)NCC(=O)N(Cc1ccco1)C1(C(=O)NC2CCCC2)CCCCC1 | -1.26 | –
4 | COC(=O)c1ccc(NC(=O)c2cnn(-c3ccc(Cl)cc3)c2C2CCN(C(=O)OC(C)(C)C)CC2)cc1 | -5.97 | –
5 | Cc1ccccc1OCc1nc2c3cnn(-c4ccccc4F)c3ncn2n1 | -0.731 | –
6 | COC(=O)c1c(-c2ccc(C)cc2)csc1N | 0.678 | –
7 | CCOCCCNC(=O)c1cc2c(=O)n3ccccc3nc2s1 | -15 | –
8 | Cc1ccc(C(=O)NC2CCN(C(=O)Nc3ccc(F)cc3)CC2)cc1 | -1.62 | –
9 | CCc1cc(CNC(=O)CC2C(=O)NCCN2CC2CCCCC2)on1 (centres undefined) | 3.31 | –
10 | Cc1cc(C)cc(NC(=O)Cn2c(=O)c3ccccc3n3nncc23)c1 | 2.23 | –
11 | COc1ccc2c(-c3ccccc3)cc(SCC(=O)N(C)C3CCS(=O)(=O)C3)nc2c1 (centres undefined) | -10.2 | –
12 | Cc1cccc(NC(=S)Nc2ccc(Cl)c(Cl)c2)c1 | -9.32 | –
13 | Cc1cc(/C=N/NC(=O)c2cccnc2)c(C)n1CC(C)C | – | 7.57 µM (active)
14 | COc1ccccc1CN(C)C(=O)c1cc2ccccc2o1 | -12.7 | –
15 | COc1cc(CNC(=O)c2cc3n(n2)CCCN(Cc2cccc(F)c2)C3=O)cc(OC)c1OC | 4.25 | –
16 | Cc1nn(Cc2ccccc2)c(Cl)c1C(=O)OC1CCOC1=O (centres undefined) | 2.71 | –
17 | Cc1cccc(NC(=O)N2CCN(C)c3ncccc32)c1C | -3.65 | –
18 | COc1ccc(C(CNC(=O)c2cc3c(s2)CCCC3)N2CCOCC2)cc1 (centres undefined) | 0.96 | –
19 | CC(C)Nc1ccc(-n2nc3ccccc3[n+]2[O-])cc1 | – | 1.9 µM (active)
20 | Cc1cc(-c2ccccc2)n2nc(-c3ccccc3)cc2n1 | -16.5 | –
21 | O=C(CC(c1cccs1)N1Cc2ccccc2C1=O)Nc1ccc(F)c(F)c1 (centres undefined) | -1.07 | –
22 | CC(C)c1ccc(C(=O)NCCCc2ccccc2)cc1 | – | 10.7 µM (active)
23 | Cn1c(CCN2CCCC2)nc2cc(NS(=O)(=O)c3ccccc3)ccc21 | 0.966 | –
24 | Cc1ccc(S(=O)(=O)N2CCC(C(=O)OCC(=O)N3CC(=O)Nc4ccccc43)CC2)cc1 | 0.335 | –
25 | O=c1c(=O)n(Cc2c(F)cccc2Cl)ccn1Cc1ccccc1 | 0.984 | –

Row | SMILES | activity change, negative = inhibition [%] | Potency
26 | CN(C)S(=O)(=O)c1ccc(C(=O)N(Cc2cccnc2)c2nc3c(F)cc(F)cc3s2)cc1 | -2.45 | –
27 | CCCCOc1ccc(CNC(=O)c2ccc3c(c2)N(C)C(=O)C2CCCCN32)cc1 (centres undefined) | -16.9 | –
28 | CC(=O)N(C)c1ccc(NC(=O)Nc2cccc3ccccc23)cc1 | – | 8.49 µM (active)
29 | Cc1ccc(-c2cn3cc([N+](=O)[O-])ccc3n2)cc1 | – | 0.757 µM (active)
30 | CC(C)OCCCNc1ncnc2c1[nH]c1ccc(F)cc12 | – | 15.1 µM (active)
31 | O=C1Cc2cc(S(=O)(=O)Nc3cccc(F)c3)ccc2N1 | 4.22 | –
32 | CCC(=O)c1ccc(OCC(=O)Nc2ccc(N3CCCCC3)cc2)cc1 | 0.479 | –
33 | C/C(=N\NC(=O)c1ccc(NS(=O)(=O)c2cccs2)cc1)c1ccc2ccccc2c1 | – | 19 µM (active)
34 | O=C(CN1C(=O)COc2ccc(S(=O)(=O)N3CCOCC3)cc21)N1CCN(c2cccc(Cl)c2)CC1 | 0.0356 | –
35 | Cc1cccc(C)c1NC(=O)CN1C(=O)C(C)Oc2ccccc21 (centres undefined) | 1.07 | –
36 | COc1cc(C(=O)NN(CCC#N)C2=NS(=O)(=O)c3ccccc32)cc(OC)c1OC | 3.16 | –
37 | N/C(Cc1ccc([N+](=O)[O-])cc1)=N\OC(=O)C1CCCCC1 | -3.28 | –
38 | O=C(CCS(=O)(=O)c1cc(Br)cc2c1N(C(=O)C1CC1)CC2)Nc1ccc(C(F)(F)F)cc1 | -0.598 | –
39 | O=c1c2ccccc2c(-c2ccc(F)cc2)nn1-c1ccc(C(F)(F)F)cc1 | 5.56 | –
40 | Cn1cncc1COC(=O)c1ccc(Cl)cc1 | 1.25 | –
41 | CC(C)C(C)NC(=O)COc1nc2ccccc2nc1N(C)C1CCCCC1 (centres undefined) | 0.505 | –
42 | O=C(Nc1ccc(CSc2ccccc2)cc1)c1ccc(CN2CCOCC2)cc1 | -7.97 | –
43 | O=C(c1ccc2c(c1)N(Cc1ccc(Cl)cc1)C(=O)c1ccccc1S2(=O)=O)N1CCCCC1 | 7.03 | –
44 | O=C(Nn1cnc2ccccc2c1=O)c1ccccc1 | 2.64 | –
45 | CC(C)(C)C1CCc2c(sc(NC(=O)c3ccccc3F)c2C(=O)N2CCCCC2)C1 (centres undefined) | -0.0444 | –
46 | CSCc1ccc(C(=O)Nc2cc(C)cc(C)c2)cc1 | – | 2.13 µM (active)
47 | COc1ccc(S(=O)(=O)N2CCCCC2)cc1C(=O)NC1CCS(=O)(=O)C1 (centres undefined) | -0.412 | –
48 | CC1=C(c2ccc(C)cc2)S(=O)(=O)NC1=NCCCN1CCN(c2cc(C)ccc2C)CC1 | -0.583 | –
49 | Cc1cccc(C)c1-n1c(C)cc(/C=C2\C(=O)NN(c3ccccc3)C2=O)c1C | – | 3.38 µM (active)
